Results taken from the supplement of paper PMC10849652.
About 7,900 targets were measured; listed, in parts, are those with a hit and a random draw of the rest. About 0.6% of all pairs of compound and target were hits. Unmarked numbers belong to inactive results.

What was measured:
Assay in all cases: log2 fold change, soluble protein after heating vs DMSO (PISA); higher = thermal stabilisation; K562 cells, 10 uM, 30 min; active = over 0.2 and 3.5 SD of the protein, either way, in both replicates (recomputed)
erlotinib = compound: C#Cc1cccc(Nc2ncnc3cc(OCCOC)c(OCCOC)cc23)c1 [erlotinib]
Summary of the method: (§1)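 K562 cells (2×10^6 cells/mL) were treated with 10 μM compound for 30 min, and aliquots were heated for 3 min over 48°C-58°C. Pooled aliquots were extracted in PBS with 0.5% NP-40 at 4°C, and the supernatant after 21,000xg for 90 min was measured by TMTpro 16plex LC-MS/MS with channel sums equalised. Reported thermal stability, relative to control samples and from duplicates, is a log2 fold change.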

[1] = compound: C/C(=N\NC(=O)C1=CC(=CC=C1)S(=O)(=O)N2CCOCC2)/C3=C(C=CC(=C3)Cl)O
Summary of the method: as §1

[2] = compound: C1=CC(=C(C=C1Cl)C2=NC3=NC=CN=C3C(=N2)NC4=CC=NC=C4)F
Summary of the method: as §1

[3] = compound: C1=CC(=CC=C1C2=NC3=C(N2)C=C(C=C3)C(=O)N)OC4=CC=C(C=C4)Cl
Summary of the method: as §1

[4] = compound: C1=CC2=C(C=CC(=C2)/C=C\3/C(=O)NC(=NCC4=CC=CS4)S3)N=C1
Summary of the method: as §1

[5] = compound: C1=CC2=NC=CN=C2C=C1/C=C/3\C(=O)NC(=O)S3
Summary of the method: as §1

[6] = compound: C1=CC=C(C=C1)C2=NC(=C(N2)C3=CC=NC=C3)C4=CC(=C(C=C4)Cl)O
Summary of the method: as §1

[7] = compound: C1=CC=C2C(=C1)C3=NNC4=CC=CC(=C43)C2=O
Summary of the method: as §1

[8] = compound: C1CCN(C1)C(=O)NC2=CC=CC(=C2)NC3=NC=C(C(=N3)NCCC4=CN=CN4)Br
Summary of the method: as §1

[9] = compound: C1CN(CCC1(CC2=CC=C(C=C2)Cl)N)C3=NC=NC4=C3C=CN4
Summary of the method: as §1

IRAK-1-4 Inhibitor I = compound: C1COCCN1CCN2C3=CC=CC=C3N=C2NC(=O)C4=CC(=CC=C4)[N+](=O)[O-] [IRAK-1-4 Inhibitor I]
Summary of the method: as §1

ibrutinib = compound: C=CC(=O)N1CCC[C@@H](n2nc(-c3ccc(Oc4ccccc4)cc3)c3c(N)ncnc32)C1 [ibrutinib]
Summary of the method: as §1

[10] = compound: CC(=O)c1cnc2ccc(-c3cc(Cl)c(O)c(Cl)c3)nc2c1N[C@H]1CC[C@H](CN(C)C)CC1
Summary of the method: as §1

ralimetinib = compound: CC(C)(C)Cn1c(N)nc2ccc(-c3[nH]c(C(C)(C)C)nc3-c3ccc(F)cc3)nc21 [ralimetinib]
Summary of the method: as §1

[11] = compound: CC(C)(O)CC(=O)NCCn1ccc2ncnc(Nc3ccc(Oc4cccc(C(F)(F)F)c4)c(Cl)c3)c21
Summary of the method: as §1

[12] = compound: CC(C)C1=C2N=C(C=C(N2N=C1)NCC3=CC=CC=C3)NCCCCCCN
Summary of the method: as §1

[13] = compound: CC(C)C[C@@H](C=O)NC(=O)[C@H](CC(C)C)NC(=O)[C@H](CC(C)C)NC(=O)OCc1ccccc1
Summary of the method: as §1

pinometostat = compound: CC(C)N(C[C@H]1O[C@@H](n2cnc3c(N)ncnc32)[C@H](O)[C@@H]1O)[C@H]1C[C@@H](CCc2nc3cc(C(C)(C)C)ccc3[nH]2)C1 [pinometostat]
Summary of the method: as §1

[14] = compound: CC1=C(C(CC(=O)N1)C2=CC=C(C=C2)C(F)(F)F)C(=O)NC3=C(C=C4C(=C3)C=NN4)F
Summary of the method: as §1

[15] = compound: CC1=C(C2=C(C=C1)C(=O)C3=CC=CC=C3N2CCCN)C
Summary of the method: as §1

Chain of UniProt P11142 (P11142 whole entry, looked up): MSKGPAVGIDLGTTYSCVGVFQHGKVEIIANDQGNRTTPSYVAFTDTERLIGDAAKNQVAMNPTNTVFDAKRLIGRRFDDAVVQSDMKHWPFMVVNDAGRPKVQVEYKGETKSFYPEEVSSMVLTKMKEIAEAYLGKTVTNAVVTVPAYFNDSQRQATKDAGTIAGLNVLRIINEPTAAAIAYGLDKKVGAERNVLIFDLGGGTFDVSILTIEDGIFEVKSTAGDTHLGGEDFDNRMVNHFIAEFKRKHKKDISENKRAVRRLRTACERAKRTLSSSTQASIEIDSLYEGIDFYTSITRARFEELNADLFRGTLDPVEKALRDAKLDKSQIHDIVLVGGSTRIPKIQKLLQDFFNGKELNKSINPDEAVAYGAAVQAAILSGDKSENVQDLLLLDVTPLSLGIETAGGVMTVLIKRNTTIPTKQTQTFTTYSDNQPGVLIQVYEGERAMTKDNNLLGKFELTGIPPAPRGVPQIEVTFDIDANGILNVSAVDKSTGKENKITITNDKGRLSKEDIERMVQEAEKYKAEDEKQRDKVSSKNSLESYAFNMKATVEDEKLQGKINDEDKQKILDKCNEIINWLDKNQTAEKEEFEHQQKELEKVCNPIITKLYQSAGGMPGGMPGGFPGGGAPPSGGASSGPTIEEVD
Chain of UniProt P30519 (P30519 whole entry, looked up): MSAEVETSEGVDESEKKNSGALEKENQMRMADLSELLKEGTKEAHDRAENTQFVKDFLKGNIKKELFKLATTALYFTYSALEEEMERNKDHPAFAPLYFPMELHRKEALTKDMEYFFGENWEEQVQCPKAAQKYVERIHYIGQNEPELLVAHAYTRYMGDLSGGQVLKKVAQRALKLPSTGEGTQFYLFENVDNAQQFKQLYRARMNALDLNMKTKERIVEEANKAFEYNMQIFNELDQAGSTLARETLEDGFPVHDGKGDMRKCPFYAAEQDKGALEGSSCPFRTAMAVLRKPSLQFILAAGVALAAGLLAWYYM
Chain of UniProt Q86YM7 (Q86YM7 whole entry, looked up): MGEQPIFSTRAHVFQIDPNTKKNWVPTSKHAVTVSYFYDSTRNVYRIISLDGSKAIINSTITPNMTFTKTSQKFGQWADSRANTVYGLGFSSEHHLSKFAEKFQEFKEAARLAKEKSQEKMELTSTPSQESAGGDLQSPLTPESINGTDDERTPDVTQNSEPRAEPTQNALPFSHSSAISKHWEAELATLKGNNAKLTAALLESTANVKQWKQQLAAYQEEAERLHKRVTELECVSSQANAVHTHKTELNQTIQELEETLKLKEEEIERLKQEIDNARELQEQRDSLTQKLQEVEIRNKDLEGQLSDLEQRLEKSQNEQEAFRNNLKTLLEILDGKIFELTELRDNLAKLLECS
Chain of UniProt Q8IWJ2 (Q8IWJ2 whole entry, looked up): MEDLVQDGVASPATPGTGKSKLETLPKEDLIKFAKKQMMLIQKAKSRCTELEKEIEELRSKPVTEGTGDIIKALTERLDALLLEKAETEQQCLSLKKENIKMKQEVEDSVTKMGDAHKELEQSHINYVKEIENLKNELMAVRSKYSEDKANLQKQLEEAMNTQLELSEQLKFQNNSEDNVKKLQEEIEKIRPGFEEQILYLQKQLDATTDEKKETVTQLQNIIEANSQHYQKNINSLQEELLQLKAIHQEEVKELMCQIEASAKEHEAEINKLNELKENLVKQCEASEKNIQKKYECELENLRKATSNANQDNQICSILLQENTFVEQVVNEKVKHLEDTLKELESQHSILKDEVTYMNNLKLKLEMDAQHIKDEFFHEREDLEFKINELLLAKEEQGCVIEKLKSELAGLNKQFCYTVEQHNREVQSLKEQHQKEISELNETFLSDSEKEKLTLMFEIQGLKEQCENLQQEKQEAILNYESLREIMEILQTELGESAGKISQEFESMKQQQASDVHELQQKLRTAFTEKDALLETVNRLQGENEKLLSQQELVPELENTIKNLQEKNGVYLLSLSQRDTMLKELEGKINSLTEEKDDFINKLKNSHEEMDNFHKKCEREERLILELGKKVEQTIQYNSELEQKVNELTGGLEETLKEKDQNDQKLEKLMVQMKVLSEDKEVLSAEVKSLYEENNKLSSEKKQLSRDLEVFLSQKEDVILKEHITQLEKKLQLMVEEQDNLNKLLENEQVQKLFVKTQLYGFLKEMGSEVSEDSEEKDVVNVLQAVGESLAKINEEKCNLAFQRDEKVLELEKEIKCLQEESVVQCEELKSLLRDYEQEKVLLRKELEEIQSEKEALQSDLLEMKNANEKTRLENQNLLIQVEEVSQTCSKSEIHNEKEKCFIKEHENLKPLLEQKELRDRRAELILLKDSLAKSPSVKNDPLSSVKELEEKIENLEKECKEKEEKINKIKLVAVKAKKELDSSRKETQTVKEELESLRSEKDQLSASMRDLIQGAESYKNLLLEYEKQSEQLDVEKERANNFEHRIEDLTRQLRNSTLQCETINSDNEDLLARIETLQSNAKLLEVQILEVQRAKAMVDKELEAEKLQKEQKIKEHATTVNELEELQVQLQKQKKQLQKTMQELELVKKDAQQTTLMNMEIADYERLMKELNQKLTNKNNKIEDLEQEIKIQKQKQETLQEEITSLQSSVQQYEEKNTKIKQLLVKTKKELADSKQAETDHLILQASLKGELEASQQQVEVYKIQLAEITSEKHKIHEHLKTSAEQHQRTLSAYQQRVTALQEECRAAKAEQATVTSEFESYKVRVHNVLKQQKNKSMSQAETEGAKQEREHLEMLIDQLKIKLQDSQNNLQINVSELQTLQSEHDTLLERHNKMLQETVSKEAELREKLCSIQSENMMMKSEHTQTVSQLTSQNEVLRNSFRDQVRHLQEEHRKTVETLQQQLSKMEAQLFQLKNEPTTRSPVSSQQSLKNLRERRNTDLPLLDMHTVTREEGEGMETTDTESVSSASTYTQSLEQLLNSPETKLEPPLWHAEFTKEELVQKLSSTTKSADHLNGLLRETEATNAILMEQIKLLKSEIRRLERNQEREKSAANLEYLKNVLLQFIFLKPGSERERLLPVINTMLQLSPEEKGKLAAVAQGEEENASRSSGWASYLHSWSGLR
Chain of UniProt Q9Y3D6 (Q9Y3D6 whole entry, looked up): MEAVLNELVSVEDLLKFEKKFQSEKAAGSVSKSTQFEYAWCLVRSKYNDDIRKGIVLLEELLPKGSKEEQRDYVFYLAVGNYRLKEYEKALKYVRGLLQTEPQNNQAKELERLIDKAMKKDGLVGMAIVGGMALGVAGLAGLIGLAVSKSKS
Chain of UniProt Q8N9F7 (Q8N9F7 whole entry, looked up): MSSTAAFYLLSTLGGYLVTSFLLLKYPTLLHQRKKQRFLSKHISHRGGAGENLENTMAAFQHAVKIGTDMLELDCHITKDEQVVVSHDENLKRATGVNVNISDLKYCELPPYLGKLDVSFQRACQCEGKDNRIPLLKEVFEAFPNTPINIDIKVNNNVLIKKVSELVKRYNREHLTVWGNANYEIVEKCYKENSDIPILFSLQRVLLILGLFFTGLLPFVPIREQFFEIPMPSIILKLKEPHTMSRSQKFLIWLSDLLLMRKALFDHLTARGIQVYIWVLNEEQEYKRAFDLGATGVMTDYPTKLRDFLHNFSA
Chain of UniProt P37268 (P37268 whole entry, looked up): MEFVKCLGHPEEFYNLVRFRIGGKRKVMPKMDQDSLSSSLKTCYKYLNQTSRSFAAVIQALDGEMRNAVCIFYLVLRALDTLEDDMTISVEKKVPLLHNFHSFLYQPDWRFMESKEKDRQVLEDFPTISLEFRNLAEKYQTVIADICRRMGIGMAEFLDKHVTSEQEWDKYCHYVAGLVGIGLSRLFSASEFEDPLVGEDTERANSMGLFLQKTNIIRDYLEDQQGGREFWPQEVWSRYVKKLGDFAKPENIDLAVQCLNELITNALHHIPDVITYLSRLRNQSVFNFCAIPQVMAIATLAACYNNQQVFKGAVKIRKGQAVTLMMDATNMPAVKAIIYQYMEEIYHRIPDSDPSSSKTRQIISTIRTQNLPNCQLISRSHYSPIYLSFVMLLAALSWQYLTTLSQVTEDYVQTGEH
Chain of UniProt O75146 (O75146 whole entry, looked up): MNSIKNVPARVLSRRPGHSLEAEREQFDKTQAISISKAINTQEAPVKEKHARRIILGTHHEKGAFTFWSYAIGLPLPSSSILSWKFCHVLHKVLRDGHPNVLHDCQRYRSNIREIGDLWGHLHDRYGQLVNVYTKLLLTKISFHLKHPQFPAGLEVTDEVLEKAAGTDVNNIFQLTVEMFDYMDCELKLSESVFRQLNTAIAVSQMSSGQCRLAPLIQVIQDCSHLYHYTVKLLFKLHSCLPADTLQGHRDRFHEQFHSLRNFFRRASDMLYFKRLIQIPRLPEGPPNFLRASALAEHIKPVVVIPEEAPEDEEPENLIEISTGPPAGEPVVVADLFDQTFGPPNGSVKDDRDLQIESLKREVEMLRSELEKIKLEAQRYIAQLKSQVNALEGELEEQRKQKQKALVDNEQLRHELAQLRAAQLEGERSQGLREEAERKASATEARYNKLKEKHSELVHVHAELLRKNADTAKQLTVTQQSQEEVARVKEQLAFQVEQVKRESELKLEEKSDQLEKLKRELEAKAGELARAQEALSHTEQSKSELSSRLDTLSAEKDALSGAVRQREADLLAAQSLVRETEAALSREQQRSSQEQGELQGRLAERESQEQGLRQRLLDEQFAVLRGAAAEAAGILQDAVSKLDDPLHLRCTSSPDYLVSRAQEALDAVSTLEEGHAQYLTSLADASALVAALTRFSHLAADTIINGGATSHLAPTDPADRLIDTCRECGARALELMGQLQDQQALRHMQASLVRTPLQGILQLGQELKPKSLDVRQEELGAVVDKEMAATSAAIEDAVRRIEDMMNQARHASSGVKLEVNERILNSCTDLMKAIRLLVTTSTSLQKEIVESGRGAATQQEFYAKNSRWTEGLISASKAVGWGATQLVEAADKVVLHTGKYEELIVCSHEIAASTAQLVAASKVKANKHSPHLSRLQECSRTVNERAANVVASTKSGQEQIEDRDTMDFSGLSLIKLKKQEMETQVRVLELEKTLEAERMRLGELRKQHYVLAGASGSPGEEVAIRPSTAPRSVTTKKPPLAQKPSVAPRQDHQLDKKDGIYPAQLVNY

Row | Target | log2 fold change (erlotinib) | log2 fold change [1] | log2 fold change [2] | log2 fold change [3] | log2 fold change [4] | log2 fold change [5] | log2 fold change [6] | log2 fold change [7] | log2 fold change [8] | log2 fold change [9] | log2 fold change (IRAK-1-4 Inhibitor I) | log2 fold change (ibrutinib) | log2 fold change [10] | log2 fold change (ralimetinib) | log2 fold change [11] | log2 fold change [12] | log2 fold change [13] | log2 fold change (pinometostat) | log2 fold change [14] | log2 fold change [15]
1 | FARS2 (UniProt O95363) | 0 | 0.081 | -0.046 | 0.061 | -0.03 | -0.018 | 0.014 | 0.065 | 0.084 | -0.057 | 0 | -0.038 | -0.05 | -0.004 | -0.028 | -0.182 | -0.001 | 0.002 | -0.003 | -0.018
2 | HSPA8 (UniProt P11142) | -0.016 | -0.031 | 0.01 | -0.014 | 0 | 0 | -0.003 | -0.088 | 0.009 | 0.017 | 0.032 | -0.015 | 0.014 | -0.004 | 0.029 | 0.037 | -0.013 | -0.023 | -0.009 | -0.016
3 | GPX4 (UniProt P36969) | -0.021 | 0.035 | -0.012 | 0.057 | -0.007 | 0.006 | 0.142 | -0.063 | -0.036 | 0.058 | -0.026 | 0.065 | -0.005 | 0.01 | 0.003 | 0.099 | -0.462 (active) | -0.078 | 0.002 | 0.02
4 | FOXK1 (UniProt P85037) | 0.113 | 0 | 0.054 | -0.307 | 0.425 | 0.355 | -0.075 | 0.61 | 0.394 | 0.352 | 0.046 | 0.121 | -1.03 (active) | -0.027 | 0.015 | 0.111 | 0.052 | -0.002 | -0.05 | 0.154
5 | HMOX2 (UniProt P30519) | 0.065 | 0.057 | 0.039 | -0.038 | 0.024 | -0.023 | 0.03 | 0.032 | -0.04 | 0.016 | -0.061 | -0.035 | -0.092 | 0.081 | 0.031 | 0.08 | 0.028 | 0 | -0.016 | 0.012
6 | FDFT1 (UniProt P37268) | 0.126 | -0.026 | -0.01 | 0.037 | 0.209 | 0 | 0.011 | 0.144 | -0.039 | 0.059 | 0.001 | 0.007 | -0.025 | -0.028 | -0.015 | -0.083 | 0.077 | -0.042 | 0.012 | -0.06
7 | GCC2 (UniProt Q8IWJ2) | -0.062 | 0 | -0.155 | -0.017 | -0.076 | 0.034 | -0.032 | -0.021 | -0.054 | -0.154 | -0.046 | -0.023 | 0.105 | 0.131 | 0 | -0.075 | 0.111 | 0.198 | 0.085 | -0.091
8 | FIS1 (UniProt Q9Y3D6) | 0.013 | 0.066 | 0.015 | 0.01 | -0.034 | 0.024 | -0.025 | 0.02 | -0.06 | 0.09 | 0.029 | 0.003 | 0.067 | -0.036 | 0.029 | -0.023 | -0.025 | -0.074 | 0.004 | -0.031
9 | HIP1R (UniProt O75146) | 0.017 | 0.034 | 0.024 | 0.005 | 0.054 | 0.013 | 0.018 | 0.033 | -0.004 | -0.005 | 0.029 | -0.027 | -0.022 | 0.01 | -0.034 | -0.059 | -0.003 | 0 | -0.004 | 0.138
10 | HEATR5B (UniProt Q9P2D3) | -0.009 | 0.059 | -0.128 | 0.025 | -0.067 | 0.004 | 0.007 | 0.05 | -0.026 | 0.043 | -0.002 | 0.017 | 0.014 | 0.04 | -0.021 | -0.063 | 0.023 | 0.008 | 0.022 | 0.01
11 | GDPD1 (UniProt Q8N9F7) | 0.077 | 0.024 | -0.061 | -0.018 | -0.015 | 0.01 | 0.048 | -0.018 | -0.037 | 0.024 | 0.02 | -0.03 | 0.044 | 0.066 | -0.03 | 0.04 | 0.03 | -0.027 | -0.005 | -0.015
12 | HOMER1 (UniProt Q86YM7) | -0.103 | -0.015 | -0.05 | 0.016 | 0.021 | 0.074 | -0.057 | -0.015 | 0.062 | -0.011 | 0.104 | 0.009 | -0.043 | 0.004 | 0.03 | 0.034 | -0.088 | -0.225 (active) | 0.038 | 0.093
13 | GYS1 (UniProt P13807) | -0.022 | -0.104 | -0.345 | -0.066 | -0.071 | -0.003 | -0.14 | 0.176 | -0.021 | -0.069 | -0.151 | 0.009 | -0.976 (active) | 0.095 | 0.158 | -0.253 | 0.141 | 0.412 | 0.042 | 0.046
